Reference: PubChem BioAssay (Tox21)
Several values for one entry are separate records, joined by “and”; a condition that tells them apart may be missing. Equal values may be shown once. Results filed as inconclusive are left out. Some structures have more than one record in an assay (separate samples or runs), and their calls can disagree. Activity calls are given as the source filed them. Unless noted, calls follow the shape of the dose curve; as a rule, active = well fitted curve in the direction sought with a large enough effect in the repeat runs; inconclusive = weak or mixed curves; inactive = no such curve, though single readings can be large; an effect the other way counts as inactive or inconclusive.

What was measured:
[1] = qHTS assay to identify small molecule antagonists of the sonic hedgehog signaling (Shh) pathway (AID 1259369; calls by dose curve; also: nearly all actives have a fitted effect of over 45% in size; also: potency is read from the fitted curve at half-maximal effect)
How it was run: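 NIH/3T3-derived Gli1-Luc reporter cells plated 4 h, dosed with compound, then stimulated with conditioned medium for 24 h at 37 C. Firefly luciferase luminescence read after 30 min with detection reagent at room temperature.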

[2] = qHTS assay to identify small molecule agonists of the androgen receptor (AR) signaling pathway in the presence of an antagonist - cell viability counter screen (AID 1259379); also: nearly all actives have a fitted effect of over 25% in size; also: potency is read from the fitted curve at half-maximal effect;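 as to activity change, negative = cytotoxicity: MDA-kb2 human breast cancer cells carrying an MMTV luciferase reporter; series mostly up to about 92 µM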
How it was run: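 MDA-kb2 cells (MMTV-luciferase, AR/GR), 3,000/well, 5 h attachment, then 3.0 µM nilutamide (final) and compounds at 15 concentrations. Viability by CellTiter-Fluor fluorescence after 16 h at 37 °C, 0% CO2, in the reporter wells.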

[3] = qHTS assay to identify small molecule agonists of the estrogen receptor beta (ER-beta) signaling pathway - cell viability counter screen (AID 1259380); also: nearly all actives have a fitted effect of over 30% in size; also: potency is read from the fitted curve at half-maximal effect
How it was run: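 ER-beta-UAS-bla HEK293T cells in medium with 2% charcoal-stripped FBS, pre-incubated 6 hr, then treated 16 hr at 37C. Cytotoxicity read in the same wells by CellTiter-Glo luminescence after 30 min at room temperature.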

[4] = qHTS assay to identify small molecule agonists or antagonists of the thyroid stimulating hormone receptor (TSHR) signaling pathway - wild type cell line counter screen (AID 1259384; calls by dose curve)
How it was run: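 Wild-type Hek293 cells, 800/well, 18 h at 37C, then compound with Ro20-1724 for 30 min RT. cAMP by HTRF (cAMP-d2/anti-cAMP cryptate), 1 h RT, fluorescence read. 15 concentrations, triplicates.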

[5] = target: Thyrotropin receptor (Homo sapiens) (UniProt P16473); assay: qHTS assay to identify small molecule antagonists of the thyroid stimulating hormone receptor (TSHR) signaling pathway (AID 1259385; calls by dose curve; also: nearly all actives have a fitted effect of over 20% in size)
How it was run: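 TSHR-HEK293 cells (800/well) plated 18 h, then compounds with Ro20-1724 and TSH at 1.5 ng/mL final, 30 min at room temperature. cAMP quantified by HTRF (cAMP-d2/anti-cAMP-cryptate, 1 h); 15 concentrations in triplicate.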

[6] = qHTS assay to identify small molecule agonists of the estrogen receptor alpha (ER-alpha) signaling pathway in the presence of an antagonist - cell viability counter screen (AID 1259386);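 also: cells exposed to compounds for 22 h at 37 °C before the viability read; nearly all actives have a fitted effect of over 30% in size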; also: potency is read from the fitted curve at half-maximal effect; as to activity change, negative = cytotoxicity: series mostly up to about 92 µM
How it was run: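 Cell viability in VM7Luc4E2 cells (endogenous full-length ER-alpha) measured by CellTiter-Fluor fluorescence in the same wells as the luciferase screen. Cells pre-cultured 5 days in charcoal-stripped serum, then treated 22 h with compounds at 15 concentrations plus 10.0nM ICI-182,780.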

[7] = target: Progesterone receptor (Homo sapiens) (UniProt P06401); assay: qHTS assay to identify small molecule agonists of the progesterone receptor (PR) signaling pathway (AID 1346784; calls by dose curve; also: nearly all actives have a fitted effect of over 30% in size; also: potency is read from the fitted curve at half-maximal effect)
How it was run: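 Fluorescence from LiveBLAzer B/G FRET substrate cleavage (2 hr, RT) reported PR activation in PR-UAS-bla HEK 293T cells treated 16 hr at 37C/5% CO2 with compounds; medium contained 2% charcoal-stripped FBS.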

[8] = target: Progesterone receptor (Homo sapiens) (UniProt P06401); assay: qHTS assay to identify small molecule antagonists of the progesterone receptor (PR) signaling pathway (AID 1346795; active = well fitted inhibition curve with a large enough effect in the signal ratio in the repeat runs, not every such curve was filed as active; the % refers to the signal ratio; also: potency is read from the fitted curve at half-maximal effect)
How it was run: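 Fluorescence intensity measured 2 hr after adding beta-lactamase FRET substrate to PR-UAS-bla HEK293T cells that had been co-treated 16 hr with compound and 1 nM R5020 (final concentration) in 2% charcoal-stripped FBS.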

[9] = qHTS assay to identify small molecule antagonists of the progesterone receptor (PR) signaling pathway - cell viability counter screen (AID 1346798); also: nearly all actives have a fitted effect of over 50% in size; also: potency is read from the fitted curve at half-maximal effect; as to activity change, negative = cytotoxicity: series mostly up to about 92 µM
How it was run: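 CellTiter-Glo luminescence; PR-UAS-bla HEK293T, 3,000 cells/well; compound + R5020, 16 hr, 37C/5% CO2; 30 min RT before read.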

[10] = qHTS assay to identify small molecule agonists of the progesterone receptor (PR) signaling pathway - cell viability counter screen (AID 1346799; calls by dose curve; also: nearly all actives have a fitted effect of over 45% in size; also: potency is read from the fitted curve at half-maximal effect)
How it was run: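 In parallel with the beta-lactamase readout, cytotoxicity toward PR-UAS-bla HEK293T cells was measured by CellTiter-Glo luminescence following 16 hr compound incubation in 2% charcoal-stripped FBS medium.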

[11] = qHTS assay to identify small molecule antagonists of the TGF-beta/Smad signaling pathway - cell viability counter screen (AID 1346824); also: nearly all actives have a fitted effect of over 50% in size
How it was run: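 SBE-bla HEK 293T cells, incubated overnight, then compound plus 0.25 ng/mL TGF-beta1 (stock added) for 5 hr at 37 C. Viability was read in the same wells by CellTiter-Glo luminescence after 30 min at room temperature.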

[12] = qHTS assay to identify small molecule agonists of the TGF-beta/Smad signaling pathway - cell viability counter screen (AID 1346829); also: top concentration of the series differs between compounds; nearly all actives have a fitted effect of over 45% in size
How it was run: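 HEK 293T SBE-bla line, 5 hr compound exposure at 37 C, multiplexed CellTiter-Glo viability read by luminescence.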

[13] = qHTS assay to identify small molecule agonists of the TGF-beta/Smad signaling pathway (AID 1346859; active = well fitted activation curve with a large enough effect in the signal ratio in the repeat runs, not every such curve was filed as active; the % refers to the signal ratio; also: series mostly up to about 77 µM)
How it was run: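 After overnight seeding, SBE-bla HEK 293T cells are dosed with compounds in DMSO and kept 5 hr at 37 C, 5% CO2. LiveBLAzer-type FRET substrate is then applied for 2 hr at room temperature.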

[14] = target: Thyrotropin-releasing hormone receptor (Homo sapiens) (UniProt P34981); assay: qHTS assay to identify small molecule antagonists of the thyrotropin-releasing hormone receptor (TRHR) signaling pathway (AID 1346877; active = well fitted inhibition curve with a large enough effect in the repeat runs, not every such curve was filed as active; also: series mostly up to about 51 µM)
How it was run: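 TRHR-expressing HEK293 cells loaded with calcium dye for 2 h at 37 C; compounds pre-incubated 5 min at room temperature before TRH challenge at 1 nM final. Intracellular calcium fluorescence read kinetically for 3 min; 15 concentrations in triplicate.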

[15] = target: Thyrotropin-releasing hormone receptor (Homo sapiens) (UniProt P34981); assay: qHTS assay to identify small molecule agonists of the thyrotropin-releasing hormone receptor (TRHR) signaling pathway (AID 1346891; calls by dose curve; also: series mostly up to about 58 µM)
How it was run: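 Compounds were tested as agonists at 15 concentrations, in triplicate, on TRHR-Hek293 cells; calcium-sensitive dye fluorescence was recorded for 3 min following addition.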

[16] = qHTS assay to identify small molecule antagonists of the estrogen receptor beta (ER-beta) signaling pathway - cell viability counter screen (AID 1259382); also: nearly all actives have a fitted effect of over 55% in size; also: potency is read from the fitted curve at half-maximal effect;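 as to activity change, negative = cytotoxicity: HEK293T cells carrying ER-beta-UAS-bla reporter stimulated with estradiol; series mostly up to about 92 µM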
How it was run: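 ER-beta-UAS-bla HEK293T cells in 2% charcoal-stripped FBS medium, treated with compound plus 1 nM 17-beta-estradiol for 16 h at 37C. Viability read by CellTiter-Glo luminescence after 30 min at room temperature in the same wells.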

[17] = target: Estrogen receptor (Homo sapiens) (UniProt P03372); assay: qHTS assay to identify small molecule agonists of the estrogen receptor alpha (ER-alpha) signaling pathway in the presence of an antagonist (AID 1259383; calls by dose curve; also: nearly all actives have a fitted effect of over 15% in size; also: potency is read from the fitted curve at half-maximal effect; as to activation: top concentration of the series differs between compounds)
How it was run: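 VM7Luc4E2 cells express endogenous full-length ER-alpha with an ERE-luciferase reporter and were hormone-deprived for 5 days. Compounds at 15 concentrations were added with 10.0nM ICI-182,780 for 22hr at 37C. Luminescence was read with ONE-Glo.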
% is scaled to controls: 0 for no effect and ±100 for the full control effect.

Sequence of Estrogen receptor (Homo sapiens) (P03372 whole entry, looked up): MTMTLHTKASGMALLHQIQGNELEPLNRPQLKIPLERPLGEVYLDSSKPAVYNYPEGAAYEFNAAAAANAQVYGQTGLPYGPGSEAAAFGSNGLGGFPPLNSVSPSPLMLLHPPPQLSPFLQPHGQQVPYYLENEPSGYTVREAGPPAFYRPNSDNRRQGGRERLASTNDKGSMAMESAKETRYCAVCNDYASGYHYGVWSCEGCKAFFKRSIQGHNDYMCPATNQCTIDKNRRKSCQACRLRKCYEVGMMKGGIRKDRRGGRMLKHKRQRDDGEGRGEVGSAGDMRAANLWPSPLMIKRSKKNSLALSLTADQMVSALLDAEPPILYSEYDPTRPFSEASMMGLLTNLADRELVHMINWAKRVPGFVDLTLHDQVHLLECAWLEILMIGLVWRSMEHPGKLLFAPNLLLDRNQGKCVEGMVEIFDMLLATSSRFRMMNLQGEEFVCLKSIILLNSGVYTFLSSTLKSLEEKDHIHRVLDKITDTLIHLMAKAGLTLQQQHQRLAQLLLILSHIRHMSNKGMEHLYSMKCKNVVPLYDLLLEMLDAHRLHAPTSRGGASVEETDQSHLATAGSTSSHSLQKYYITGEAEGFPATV
Sequence of Progesterone receptor (Homo sapiens) (P06401 whole entry, looked up): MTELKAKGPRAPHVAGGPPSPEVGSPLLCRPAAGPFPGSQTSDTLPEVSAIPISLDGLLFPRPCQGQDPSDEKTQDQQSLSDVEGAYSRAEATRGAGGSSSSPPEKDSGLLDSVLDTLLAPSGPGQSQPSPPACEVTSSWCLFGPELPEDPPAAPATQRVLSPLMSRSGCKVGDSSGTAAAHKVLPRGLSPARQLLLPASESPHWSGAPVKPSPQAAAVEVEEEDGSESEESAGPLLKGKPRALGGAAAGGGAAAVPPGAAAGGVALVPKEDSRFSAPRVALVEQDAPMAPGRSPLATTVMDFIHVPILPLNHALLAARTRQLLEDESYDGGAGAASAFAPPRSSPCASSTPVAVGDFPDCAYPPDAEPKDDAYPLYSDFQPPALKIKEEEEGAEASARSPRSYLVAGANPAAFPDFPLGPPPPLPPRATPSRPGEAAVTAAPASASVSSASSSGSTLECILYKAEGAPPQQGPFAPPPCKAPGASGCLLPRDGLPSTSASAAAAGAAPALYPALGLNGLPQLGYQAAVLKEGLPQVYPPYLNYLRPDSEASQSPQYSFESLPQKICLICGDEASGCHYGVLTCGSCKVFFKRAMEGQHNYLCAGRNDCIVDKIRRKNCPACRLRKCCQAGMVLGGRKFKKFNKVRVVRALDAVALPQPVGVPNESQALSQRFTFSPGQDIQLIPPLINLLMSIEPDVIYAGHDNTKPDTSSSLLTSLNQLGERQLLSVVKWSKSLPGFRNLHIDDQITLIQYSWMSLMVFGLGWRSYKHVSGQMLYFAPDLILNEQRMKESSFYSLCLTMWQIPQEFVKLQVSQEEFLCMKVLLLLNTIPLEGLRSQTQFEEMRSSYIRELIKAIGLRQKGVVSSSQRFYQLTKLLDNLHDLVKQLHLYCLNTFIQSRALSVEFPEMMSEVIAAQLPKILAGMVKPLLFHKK
Sequence of Thyrotropin receptor (Homo sapiens) (P16473 whole entry, looked up): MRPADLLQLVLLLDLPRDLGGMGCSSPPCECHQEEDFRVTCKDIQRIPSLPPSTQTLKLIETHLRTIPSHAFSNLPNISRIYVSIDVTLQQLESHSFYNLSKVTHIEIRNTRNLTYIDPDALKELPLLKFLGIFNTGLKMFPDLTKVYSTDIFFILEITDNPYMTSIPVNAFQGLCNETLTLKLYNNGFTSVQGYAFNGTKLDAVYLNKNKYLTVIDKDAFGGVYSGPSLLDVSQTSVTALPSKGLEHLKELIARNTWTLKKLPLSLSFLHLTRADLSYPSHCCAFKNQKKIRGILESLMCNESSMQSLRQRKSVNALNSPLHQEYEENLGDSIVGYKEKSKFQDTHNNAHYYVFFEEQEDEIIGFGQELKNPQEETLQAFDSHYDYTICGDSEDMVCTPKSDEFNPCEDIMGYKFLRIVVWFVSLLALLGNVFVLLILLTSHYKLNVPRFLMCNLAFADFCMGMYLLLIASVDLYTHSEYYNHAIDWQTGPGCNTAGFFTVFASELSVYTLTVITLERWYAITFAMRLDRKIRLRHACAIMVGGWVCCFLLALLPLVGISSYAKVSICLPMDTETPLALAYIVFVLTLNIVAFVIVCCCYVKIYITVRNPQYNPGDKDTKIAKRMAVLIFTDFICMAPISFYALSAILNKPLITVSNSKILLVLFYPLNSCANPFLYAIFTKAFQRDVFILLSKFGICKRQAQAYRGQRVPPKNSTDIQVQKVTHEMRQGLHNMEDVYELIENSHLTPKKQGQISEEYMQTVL
Sequence of Thyrotropin-releasing hormone receptor (Homo sapiens) (P34981 whole entry, looked up): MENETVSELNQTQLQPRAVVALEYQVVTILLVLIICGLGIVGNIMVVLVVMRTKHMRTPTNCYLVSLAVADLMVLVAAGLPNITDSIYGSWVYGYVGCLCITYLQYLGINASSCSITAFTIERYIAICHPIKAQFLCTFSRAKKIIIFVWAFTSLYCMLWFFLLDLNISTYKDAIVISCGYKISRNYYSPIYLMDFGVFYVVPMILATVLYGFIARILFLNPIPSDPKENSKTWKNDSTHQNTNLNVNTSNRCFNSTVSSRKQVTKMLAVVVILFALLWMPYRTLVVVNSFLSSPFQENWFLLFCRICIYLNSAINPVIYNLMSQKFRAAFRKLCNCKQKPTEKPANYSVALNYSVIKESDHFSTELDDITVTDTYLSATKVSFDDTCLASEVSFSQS

CC(=O)c1ccccn1
inactive: Potency [1] | Potency [2] | Potency [3] | outcome [4] | Potency [5] | Potency [6] | Potency [7] | Potency [8] | Potency [9] | Potency [10] | Potency [11] | Potency [12] | outcome [13] | Potency [14] | Potency [15]

CCC(C)CO (stereo unspecified)
inactive: Potency [1] | Potency [2] | Potency [3] | Potency [16] | Potency [17] | outcome [4] | Potency [5] | Potency [6] | Potency [7] | Potency [8] | Potency [9] | Potency [11] | Potency [12] | outcome [13]

O=Cc1ccccc1O
inactive: Potency [1] | Potency [2] | Potency [3] | Potency [16] | Potency [17] | outcome [4] | Potency [5] | Potency [6] | Potency [7] | Potency [8] | Potency [9] | Potency [10] | Potency [11] | Potency [12] | outcome [13] | Potency [14] | Potency [15]

C=C(C)C1CC=C(C)CC1 (stereo unspecified)
inactive: Potency [1] | Potency [2] | Potency [3] | Potency [16] | Potency [17] | Potency [7] | Potency [8] | Potency [9] | Potency [10] | Potency [11] | Potency [12] | outcome [13]

CCC(C)OC(=O)c1ccc(O)cc1 (stereo unspecified)
inactive: Potency [1] | Potency [2] | Potency [3] | Potency [16] | outcome [4] | Potency [5] | Potency [6] | Potency [7] | Potency [9] | Potency [10] | Potency [11] | Potency [12] | outcome [13] | Potency [14] | Potency [15]
active: Potency [17] 19.4 µM and 48.6 µM | Potency [8] 48.9 µM and 54.5 µM

COC(=O)C1=C(C)NC(C)=C(C(=O)OCCN(C)Cc2ccccc2)C1c1cccc([N+](=O)[O-])c1 (stereo unspecified)
active: Potency [1] 68.2 µM | Potency [2] 60.8 µM | Potency [3] 68.2 µM and 29.8 µM | Potency [16] 60.8 µM | Potency [9] 30.5 µM | Potency [10] 30.5 µM
inactive: Potency [17] | outcome [4] | Potency [5] | Potency [7] | Potency [11] | Potency [12] | outcome [13] | Potency [14] | Potency [15]

CCCC(=O)O
inactive: Potency [1] | Potency [2] | Potency [3] | outcome [4] | Potency [5] | Potency [6] | Potency [7] | Potency [8] | Potency [9] | Potency [10] | Potency [11] | Potency [12] | outcome [13] | Potency [14] | Potency [15]

Cc1ccc(C(=O)c2cc(O)c(O)c([N+](=O)[O-])c2)cc1
inactive: Potency [3] | outcome [4] | Potency [5] | Potency [7] | Potency [9] | Potency [11] | Potency [12] | Potency [14] | Potency [15]
active: Potency [1] 24.3 µM | Potency [2] 54.5 µM and 29.8 µM | Potency [6] 27.3 µM and 29.8 µM | Potency [8] 23.7 µM

C#C[C@]1(O)CC[C@H]2[C@@H]3CCc4cc(OC)ccc4[C@H]3CC[C@@]21C
active: Potency [3] 21.7 µM | Potency [17] 137 nM and 211 nM | Potency [7] 7.7 µM
inactive: Potency [1] | Potency [2] | outcome [4] | Potency [5] | Potency [6] | Potency [9] | Potency [11] | Potency [12] | outcome [13] | Potency [14] | Potency [15]

C=CC(C)(CCC=C(C)C)OC(C)=O (stereo unspecified)
inactive: Potency [1] | Potency [2] | Potency [3] | Potency [17] | outcome [4] | Potency [5] | Potency [6] | Potency [7] | Potency [8] | Potency [9] | Potency [11] | Potency [12] | outcome [13] | Potency [14] | Potency [15]

Nc1ccc(Nc2ccccc2)cc1
active: Potency [1] 4.8 µM and 1.72 µM and 4.33 µM | Potency [3] 24.3 µM
inactive: Potency [2] | Potency [16] | Potency [17] | Potency [7] | Potency [9] | Potency [10] | Potency [11] | Potency [12] | outcome [13] | Potency [14] | Potency [15]

CCCc1c(OCCCCc2nn[nH]n2)ccc(C(C)=O)c1O
active: Potency [3] 68.6 µM
inactive: Potency [1] | Potency [2] | Potency [16] | Potency [17] | outcome [4] | Potency [5] | Potency [7] | Potency [9] | Potency [11] | Potency [12] | Potency [14] | Potency [15]

CN1C(C(=O)Nc2ccccn2)=C(O)c2ccccc2S1(=O)=O
inactive: Potency [1] | Potency [2] | Potency [3] | Potency [17] | outcome [4] | Potency [5] | Potency [6] | Potency [7] | Potency [8] | Potency [9] | Potency [11] | Potency [12] | outcome [13] | Potency [14] | Potency [15]

O=C(Nc1ccc([N+](=O)[O-])cc1Cl)c1cc(Cl)ccc1O
active: Potency [2] 1.93 µM and 1.46 µM | Potency [3] 8.63 µM and 92 nM | Potency [16] 2.17 µM | Potency [17] 77 nM | Potency [6] 1.37 µM and 1.3 µM | Potency [8] 30.6 µM | Potency [9] 30.6 µM
inactive: activity change, negative = cytotoxicity [16] -26.7% [at 19 µM] | activation [17] -10.6% [at 19 µM] | outcome [4] | Potency [5] | activation [7] 2.96% [at 19 µM] | activity change, negative = cytotoxicity [9] -2.12% [at 18.9 µM]
